# A structure can be active in one record and inactive in another. Active and inactive are the calls of the source. How the source made its calls: active means hit-call score of the fitted dose curve at least 0.9, where 1 is the maximum; inactive means score below 0.9.
# Assay: IUF_NPC2a_radial_glia_migration_72hr: Leibniz Research Institute for Environmental Medicine (IUF) 72-hour Neural Progenitor Cell Migration Assay for Radial Glia Migration (NPC2a) (AID 2284299)
# Protocol: IUF_NPC2-5 is a cell-based, multiplexed assay that uses hNPC, a human primary neural progenitor cells, with measurements taken at 72 or 120 hours after chemical dosing in a 96-well plate. Human neural progenitor cells (hNPC) are generated from human fetal brain cortex at gestational week (GW) 16-19. In the neural progenitor cell migration and differentiation assay (NPC2-5), hNPCs grown as spheres are plated on an extracellular matrix and migrate and differentiate out of the sphere core. The processes radial glia migration, neuronal and oligodendrocyte migration as well as neuronal differentiation, neuronal morphology and oligodendrocyte differentiation are studied using automated phase contrast imaging and automated fluorescence imaging in combination with high content image analysis. In parallel, the cell viability is assessed using an alamar blue viability assay and the cytotoxicity using a lactate dehydrogenase dependent membrane integrity assay.IUF_NPC2a_radial glia_migration_72hr is one of 12 assay components measured from the IUF_NPC2-5 assay. The migration distance of radial glia at 72 hr is assessed in um from the edge of the sphere core to the edge of the migration area based on brightfield images of each well. Therefore, each plate is scanned using a high content imaging device. Images are exported and the migration distance is measured manually in four directions using ImageJ. The mean of four measures per well is used as raw data input.Data from the IUF_NPC2a_radial_glia_migration_72hr component was analyzed at the endpoint IUF_NPC2a_radial_glia_migration_72hr in the positive analysis fitting direction relative to DMSO as the negative control and baseline of activity. Using a type of migration reporter, gain or loss-of-signal activity can be used to understand developmental effects.
# Culture protocol: After the cell expansion period the cells are cultured for up to four weeks in which they are passaged every week as described in 3.6. Between one to three days after passaging spheres at a size of 0.3 mm are picked for the test method. For the assessment of neural progenitor cell migration and differentiation, the spheres are plated on poly-D-lysine/laminin coated 96-well flat bottom plates in differentiation medium (N2) to initiate migration and differentiation. Thereby one 0.3 mm big sphere is plated in the middle of a well. The differentiation medium consists of DMEM and Ham's F12 at a ratio of 3 to 1 supplemented with 1% N2 and 1% penicillin and streptomycin. Within 5 days NPCs radially migrate out of the sphere core and differentiate into radial glia cells (nestin positive), neurons (TUBB3 positive), oligodendrocytes (O4 positive) and astrocytes (GFAP positive). Cultivation during the test method is performed at 37C and 5% CO2 at a ph of 7.2-7.6.Exposure: 0.3 mm big hNPC are plated in the already prepared test conditions. Exposure starts at day 0 of differentiation and is continued over five days of differentiation until the experiment is terminated. Cells are fed with fresh medium at day 3 of differentiation. Therefore, half of the test condition solution (e.g. solvent control or compound dilution) is replaced by freshly prepared test condition solution.Test Method: Migration distance and cytotoxicity is determined after 72 hours based on brightfield images of each well. The assay is terminated by the assessment of cell viability and cytotoxicity as well as cell fixation after 120 h. Immunocytochemistry is performed for Hoechst positive nuclei, TUBB3 positive neurons and O4 positive oligodendrocytes. On the ICC images, migration after 120 hours, neuronal and oligodendrocyte number, neuronal morphology and neuron/oligodendrocyte specific migration is assessed. immunocytochemical staining (ICC) generates an image for each sphere. The plates are scanned using an automated high content imaging device and all nuclei and their positions are determined automatically based on their intensity and size. […]
Structure (SMILES),outcome,AC50
CC1(C)C(C=C(Cl)Cl)C1C(=O)OC(C#N)c1ccc(F)c(Oc2ccccc2)c1 (centres undefined),inactive,
O=[N+]([O-])/N=C1\NCCN1Cc1ccc(Cl)nc1,inactive,
CC[C@H](C)[C@H]1O[C@]2(C=C[C@@H]1C)C[C@@H]1C[C@@H](C/C=C(\C)[C@@H](O[C@H]3C[C@H](OC)[C@@H](O[C@H]4C[C@H](OC)[C@@H](O)[C@H](C)O4)[C@H](C)O3)[C@@H](C)/C=C/C=C3\CO[C@@H]4[C@H](O)C(C)=C[C@@H](C(=O)O1)[C@]34O)O2 (tested in a mixture with another compound),,7.19 µM (active)
CCC(C)(C)C(=O)OC1=C(c2ccc(Cl)cc2Cl)C(=O)OC12CCCCC2,inactive,
O=C(O)COc1ccc(Cl)cc1Cl,inactive,
COP(=O)(OC)OC=C(Cl)Cl,,59.7 µM (active)
O=S(=O)(O)C(F)(F)C(F)(F)C(F)(F)C(F)(F)C(F)(F)C(F)(F)C(F)(F)C(F)(F)F,inactive,68.6 µM (active)
O=C(O)C(F)(F)C(F)(F)C(F)(F)C(F)(F)C(F)(F)C(F)(F)C(F)(F)F,inactive,
CNC(=O)CSP(=S)(OC)OC,inactive,
CC(C)N(C(=O)COc1nnc(C(F)(F)F)s1)c1ccc(F)cc1,inactive,
O=S1OCC2C(CO1)C1(Cl)C(Cl)=C(Cl)C2(Cl)C1(Cl)Cl (centres undefined),inactive,
COP(=S)(OC)Oc1ccc([N+](=O)[O-])cc1,inactive,
CC1(c2ccc(Oc3ccccc3)cc2)OC(=O)N(Nc2ccccc2)C1=O (centres undefined),inactive,

# Reference: PubChem BioAssay (EPA / NIEHS)
